The sample as a whole holds a higher share of hits than the screen did.
TTR transcr act = increases transthyretin transcription | SH-SY5Y TTR promoter Gaussia luciferase, luminescence; 100% = recombinant luciferase protein wells | activation, % at 16.7 µM | hit rate 1.3% among 92,000;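 active = activation above the mean of all tested compounds plus 3 SD, cut at about 9.5% in these data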;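 note: cells exposed to compounds for one day before reading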
HuH7 TTR inh = counter-screen for TTR activators: TTR transcription inhibitors in HuH7 cells; shares compounds with TTR transcr act; HuH7 TTR promoter-Gaussia luciferase reporter, luminescence; inhibition, % at 16.7 µM; hit rate 4% among 1,100; AID 1117279;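 active = average inhibition above the solvent-only control wells' mean plus 3 SD, cut at about 15% in these data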;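 note: inhibitors lower well luminescence so higher value means more inhibition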
TTR up confirm = human TTR transcription activation, confirmation; shares compounds with TTR transcr act; SHSY5Y TTR promoter Gaussia luciferase, luminescence; 100% = purified Lucia enzyme wells, no cells; activation, % at 16.7 µM; 1,100 tested, under 10 active;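 active = mean activation above a set limit taken from the earlier primary screen, cut at about 11% in these data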
Large screens that a line does not name were inactive (follow-up assays come after a bar, where shown).

COc1ccc(Cl)cc1NS(=O)(=O)c1cccc(C(=O)NCC2(N(C)C)CCCCC2)c1	none
Cc1c(N(C)C(=O)c2ccc3c(c2)OCO3)c(=O)n(-c2ccccc2)n1C	none
CCCC[C@H]1C2CC(OC(=O)Nc3ccccc3Cl)C(C2)[C@H]2CCCCN21 (some centres undefined)	none
O=Cc1ccc(OCc2ccc3c(c2)OCO3)cc1	TTR transcr act 9.8 | HuH7 TTR inh inactive | TTR up confirm inactive
CC12COC3(C(=O)NCCc4ccccc4)CC1CCC32C (centres undefined)	none
Cc1cc(C)nc(SCC(=O)Nc2ccnc3ccccc23)n1	none
CN(C)C=Nc1nonc1-c1ccccc1	TTR transcr act 11 | HuH7 TTR inh inactive | TTR up confirm inactive
COc1ccc(N(CC(=O)Nc2c(C)n(C)n(-c3ccccc3)c2=O)S(=O)(=O)c2ccc(F)cc2)cc1	none
CN(C)C(CNC(=O)Cc1cccc(C(F)(F)F)c1)c1ccccc1 (centres undefined)	TTR transcr act 15 | HuH7 TTR inh inactive | TTR up confirm inactive
COc1ccccc1C(=O)NC(CCSC)C(=O)OCC(=O)N1CCCC1=O (centres undefined)	none
CCCCOP(=O)(OCCCC)C1(NS(=O)(=O)c2ccccc2)C=CC(=O)c2ccccc21 (centres undefined)	none
CC(=O)N1CCc2cc(S(=O)(=O)CCC(=O)Nc3ccccc3F)ccc21	none
CCOC(=O)[C@]12CCCC=C1N(Cc1ccc(OC)cc1)C(=O)[C@@H]2CC(=O)NCc1cccc2ccccc12	none
Cc1ccc(C(=O)OCC(=O)NC2CCCc3ccccc32)o1 (centres undefined)	TTR transcr act 18.1 | HuH7 TTR inh inactive | TTR up confirm inactive
Cc1cccc(OCC(=O)NC2CCCc3ccccc32)c1C (centres undefined)	none
CCCc1ccc(C(=O)CCC(=O)O)cc1	none
CNC(=O)c1ccsc1NC(=O)CS(=O)(=O)c1ccc(Cl)cc1	none
Cn1cccc1/C=N/NC(N)=S	none
Cn1cccc1/C=N/NC(=O)C(O)c1ccccc1 (centres undefined)	TTR transcr act 25 | HuH7 TTR inh inactive | TTR up confirm inactive
COc1ccc(C)cc1N(CC(=O)N/N=C/c1ccccc1C(=O)O)S(=O)(=O)c1ccccc1	none
Cc1noc(C)c1NC(=O)Nc1ccc2c(c1)C(=O)N([C@H](C)CO)C[C@H](C)[C@@H](CN(C)S(=O)(=O)c1ccc(F)cc1)O2	none
COC(=O)c1ccc(NC(=O)COc2cccc(-n3cnnn3)c2)cc1	none
CC(C)(C)[C@H]1C=C(C(=O)NCc2ccccc2)O[C@@H](OCCCCO)C1	TTR transcr act 19 | HuH7 TTR inh inactive | TTR up confirm inactive
COC(=O)C1CN(CCO)CCS(=O)(=O)N1Cc1cccc(Cl)c1 (centres undefined)	none
Cc1ccc(C(=O)Nc2cc3c(oc2=O)CCCC3=O)cc1	TTR transcr act 28 | HuH7 TTR inh inactive | TTR up confirm inactive
O=C(NCCCc1ccccc1)C1CCN(c2nc(-c3ccc(Br)cc3)cs2)CC1	none
CCCNC(=O)c1ccc(N2CCC3(CC2)CC(c2ccccc2)=NO3)c(NC(=O)c2ccco2)c1	TTR transcr act 19 | HuH7 TTR inh 19 | TTR up confirm inactive
CCCC1CCC2(CC1)CCC2OC(=O)Nc1ccccc1C (centres undefined)	none
CC(C)(C)[C@H]1C=C(C(=O)O)O[C@@H](OCCCCO)C1	none
Cc1csc(NC(=O)CSc2nnc(Cc3cccn3C)n2-c2ccc(F)cc2)n1	none
Cc1oc(=O)c(NC(=O)c2ccccc2)cc1C(C)O (centres undefined)	none
COc1cccc(C(=O)Nc2nnc(Cc3ccc(OC)c(OC)c3)s2)c1	none
CCCCNC(=O)O[C@@H]1C[C@H]2CCC(=O)N3CC[C@@H](C1)[C@@H]23	none
COC[C@H]1CCCN1c1cccc2c1S(=O)(=O)N1CC[C@H](C1)O2	none
CCCN(N=Nc1cccc([N+](=O)[O-])c1)c1cccc([N+](=O)[O-])c1	none
Cc1ccc(CNC(=O)c2cccnc2)cc1	none
Cc1c(C2(O)CCCCC2)[nH]c2ccc(C(F)(F)F)cc12	none
Cc1csc(NC(=O)CSc2nnc(-c3ccc(Cl)cc3)n2N)n1	TTR transcr act 44 | HuH7 TTR inh inactive | TTR up confirm inactive
COc1ccc(C2C(C#N)=C(N)OC3=C2C(=O)CC(C)(C)C3)cc1 (centres undefined)	none
CN(CCc1ccccc1)c1cc2c(c3c1ccn3C)C1CCC2C1 (centres undefined)	none
O=C(NCc1ccccc1)c1ccc(CO)cc1	none
O=C(NC(Cc1ccccc1)C(=O)O)NC12CC3CC(CC(C3)C1)C2 (centres undefined)	none
Cc1nc(NCC2CCCO2)c2oc3ccccc3c2n1 (centres undefined)	none
CCC1(CC)NC(=O)N(CC(=O)Nc2ccc(-n3cnnn3)cc2)C1=O	none
O=C(Nc1ccc2c(c1)OCCO2)C(c1ccccc1)n1c(=O)c(-c2ccco2)nc2ccccc21 (centres undefined)	none
CC(C)(C)C(=O)Nc1nc(NC(=O)C(C)(C)C)nc(-c2ccccc2Cl)n1	TTR transcr act 10 | HuH7 TTR inh inactive | TTR up confirm inactive
COc1ccc(NC(=O)COc2coc(CN3c4ccccc4CC3C)cc2=O)cc1 (centres undefined)	none
Clc1ccccc1N/N=C/c1ccc2c(c1)OCO2	none
CCCS(=O)(=O)NCCc1csc(-c2ccc(OC)c(OC)c2)n1	none
O=C1CCCc2c1nc(-c1ccc([N+](=O)[O-])cc1)n2O	TTR transcr act 12.0 | HuH7 TTR inh inactive | TTR up confirm inactive
COc1ccccc1N1CCN(S(=O)(=O)CCNC(=O)C2CCCC2)CC1	none
O=S(=O)(N/N=C/c1cccc(OC2CSC2)c1)c1ccccc1	none
CC(C)(O)C#Cc1ccc(C(=O)NCCc2ccc(S(N)(=O)=O)cc2)cc1	none
CC(C)Nc1nc(NCc2ccccc2)c2sccc2n1	none
COc1cccc(-c2nc(-c3ccccc3)c3ccc(Cl)cc3n2)c1	none
CC(C)CN1C[C@@H]2CSCCS(=O)(=O)N2C1=O	none
O=C(NC1CCCCC1)C(c1ccc(-c2ccccc2)cc1)n1c(=O)c(-c2ccco2)nc2ccccc21 (centres undefined)	none
CCOC(=O)N1CCN(C(=O)/C(=C\c2ccc(SC)cc2)NC(=O)c2ccccc2)CC1	none
O=C(CSc1ncccn1)N1CCN(Cc2ccccc2)CC1	TTR transcr act 15 | HuH7 TTR inh inactive | TTR up confirm inactive
CCOc1ccc(N2C(=O)CSC2=S)cc1	none
COCCSc1ccccc1C(=O)N1CCCC(C)C1 (centres undefined)	TTR transcr act 20.9 | HuH7 TTR inh inactive | TTR up confirm inactive
COCCN(CC(=O)NCC1CCCO1)C(=O)CCC(=O)Nc1cc(C)ccn1 (centres undefined)	none
Cc1ccc(N2C(=O)/C(=C/c3ccco3)SC2=S)cc1	none
O=C(NNc1cc(N2CCOCC2)nc(N2CCOCC2)n1)c1ccc(Cl)c(Cl)c1	none
CCCCCCCCCCCCC(=O)CCCCC(=O)O	none
COc1ccc(C(=O)N2CCN(C)C(C)C2)cc1OC1CCN(C(C)=O)CC1 (centres undefined)	none
CCN(CC)S(=O)(=O)c1cc(NS(=O)(=O)c2cccc(C(=O)O)c2)ccc1C	TTR transcr act 11.3 | HuH7 TTR inh inactive | TTR up confirm inactive
COc1ccc(NC(=O)CN2C(=O)N(C)Cc3ccccc32)c(C)c1	none
O=C(CCCc1ccccc1)NC1CCSC1=O (centres undefined)	none
O=C(OCc1cn(Cc2cccc(Cl)c2)nn1)N1CCCC1	none

Bioassay records deposited in PubChem by The Scripps Research Institute Molecular Screening Center.
